HDAC3 inhib: blocks human histone deacetylase 3; O15379; recombinant HDAC3, fluorogenic peptide/trypsin coupled, fluorescence; inhibition, % at 8.3 µM; actives 0.15% (n = 320,000); AID 2718; in the data active means inhibition above about 26%, passing the limit was not always enough
Rce1 inh: blocks yeast Ras-converting enzyme | Q03530 | yeast membranes, quenched prenylated peptide cleavage fluorescence | calls only | actives 0.27% (n = 290,000);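 active means fall in fluorescence gain of 50% or more versus controls, with final raw signal at or below 3038400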;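 further: plate controls were neutral control wells for no effect and wells lacking membranes for full effect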
Efflux pump inh: blocks antifungal efflux pumps in multiplex yeast assay. S. cerevisiae Candida pump triplex, Nile Red efflux. inhibition, % at 10 µM. actives 0.44% (n = 330,000). AID 485275;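 active means plate passing quality check with inhibition over a set limit, or well fluorescence over plate mean plus 4 SD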;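 further: Nile Red retained in pooled yeast measured as flow cytometry median fluorescence; 0% = buffer negative control and 100% = Enniatin B positive control; higher means more Nile Red kept so more efflux inhibition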
Rtt109 Vps75: C. albicans Rtt109 histone acetyltransferase inhibition; Q5AAJ8; actives 0.16% (n = 330,000); inhibition, % at 34.9 µM; purified Rtt109/Vps75, ThioGlo CoA-SH fluorescence, 4 h;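 active means inhibition of at least 50% in every replicate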
ALR H2O2 inh: inhibitors of human sulfhydryl oxidase ALR; purified ALR, DTT oxidation, H2O2 HRP-luminol luminescence; inhibition, % (concentration not given with the values); actives 3.8% (n = 290,000); AID 485317;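 active means mean replicate inhibition above about 79%, with every replicate also reaching it, limit read from the data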
GRK2 aptamer HTS: human GRK2 inhibition via aptamer displacement; bead flow cytometry, FAM-aptamer displacement from GRK2; inhibition of aptamer binding, % at 10 µM; actives 0.59% (n = 330,000); AID 488847;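 active means inhibition of aptamer binding above 40%, roughly 3 SD of noise, on plates passing a quality check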;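 further: median bead fluorescence of bound FAM aptamer so fluorescent compounds give negative values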
GRK2 inh confirm: human GRK2 inhibition confirmation, cherry pick 1. shares compounds with GRK2 aptamer HTS. bead-bound GRK2, FAM-aptamer displacement, flow cytometry. aptamer displacement, % at 10 µM. actives 4% (n = 2,000);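 active means aptamer displacement above 40%, near three times the noise of non-fluorescent compounds, on plates passing quality checks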;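 further: negative values mostly reflect intrinsic compound fluorescence rather than true enhancement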
Aptamer quench SP: quenches fluorescent RNA aptamer, GRK2 hit artifact; 2,000 tested, under 10 active; fluorescence response (% of DMSO), % at 10 µM; shares compounds with GRK2 aptamer HTS; AID 504580; Carboxyfluorescein RNA aptamer on beads, flow cytometry quenching; hits give low values;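 active means compounds that quench the bead-bound fluorescent RNA probe, cutting fluorescence to under half of the solvent control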;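 further: counterscreen run without GRK2 so only probe quenching by compound is measured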
GRK2 CP2: confirmation of human GRK2 inhibitors binding RNA aptamer site. inhibition of aptamer binding, % at 10 µM. shares compounds with GRK2 aptamer HTS. bead-bound GRK2, FAM-aptamer displacement, flow cytometry. AID 504782. 360 tested, under 10 active;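 active means inhibition of aptamer binding above 40%, about triple the noise seen with nonglowing compounds, on plates passing quality control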;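 further: negative values mostly come from compounds that fluoresce themselves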
FAM quench CP2: aptamer fluorescence quenching in GRK2 counter-screen; shares compounds with GRK2 aptamer HTS; carboxyfluorescein RNA aptamer beads, flow cytometry quenching; hits give low values; fluorescence response vs DMSO, % at 10 µM; 360 tested, under 10 active;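 active means response vs DMSO under 50%, meaning signal dropped by over half, treated as fluorescence quencher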;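 further: labelled aptamer on streptavidin beads without GRK2 as a quench counter-screen; 100% = bead fluorescence of DMSO wells and lower means quenching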
Numbers without * were called inactive; i = inactive; ? = inconclusive; . = not tested or not shown. Compounds with a hit are over-represented: about 4.5% of the library has one in this group of screens.

SMILES	HDAC3 inhib	Rce1 inh	Efflux pump inh	Rtt109 Vps75	ALR H2O2 inh	GRK2 aptamer HTS	GRK2 inh confirm	Aptamer quench SP	others
C=CCOC(=O)CSCC(NC(=O)OC(C)(C)C)C(=O)OCC (centres undefined)	-2.7	i	0.3	13.0	-0.7	86.0*	0.7	104.5
CS(=O)(=O)c1ccc(NCCc2ccccn2)c([N+](=O)[O-])c1	-1.2	i	-0.2	-4.4	-1.5	60.0*	-1.5	96.8
Cc1nc2ccc(-c3nc4ccc(N)cc4[nH]3)cc2[nH]1	-194.3	i	0.2	-2.0	99.5*	88.0*	-25.1	102.3
CN(CC(=O)Nc1ccc(N2CCOCC2)cc1)CC(=O)Nc1ccccc1C#N	5.1	i	-0.1	7.6	41.1	0.0	-0.3	94.3
Cc1cc(C)c(NC(=O)CN2C(=O)NC3(CCCCC3)C2=O)c(Cl)c1	-6.2	i	0.1	-20.2	22.4	83.0*	2.9	96.2
O=C(CSc1nnc(NC(=O)Cc2ccc(F)cc2)s1)NCc1ccco1	7.3	i	-0.3	3.1	-5.5	2.0	.	.
CCCCCC(=O)N1CC2(CC(c3cccc(NC(=O)COc4ccc(Cl)cc4)c3)=NO2)C[C@@H]1C(N)=O (some centres undefined)	-4.4	i	0.1	-9.3	0.7	4.0	.	.	GRK2 CP2=-20.7;FAM quench CP2=101.0
Cc1ccc(-c2csc(=S)n2CC(=O)OCC(=O)NCc2ccco2)cc1	-3.2	i	0.2	-2.4	-1.4	2.0	.	.
Oc1nc(Nc2ccccc2)sc1/C=C1\C=Nc2ccccc21	0.8	i	0.0	1.2	.	45.0*	-0.9	98.0
Cc1ccc(Cn2c(N3CCN(C)CC3)nc3c2c(=O)[nH]c(=O)n3C)cc1	-5.4	i	0.2	0.7	-8.3	0.0	.	.
CN1CCN(C(=O)C23CC4CC(C2)CC(c2ccccc2)(C4)C3)CC1	-6.4	i	-0.2	7.5	-7.6	0.0	.	.
COCCn1c(SCC(=O)Nc2cc(C)on2)nnc1-c1ccccc1	7.9	i	-0.6	11.7	-1.8	2.0	.	.
CCc1ccc(/C([O-])=C(/C(=S)NCCN2CCOCC2)[n+]2ccccc2)cc1	3.2	i	0.1	0.5	-6.7	72.0*	-5.3	104.3
O=c1[nH]c(C2CCN(S(=O)(=O)c3ccc(C(F)(F)F)cc3)CC2)nc2c1nnn2Cc1cccc(F)c1	5.1	i	-0.2	0.6	.	0.0	.	.
CCOc1ccc(C(=O)c2nc3c(n2O)CCCC3)cc1	0.9	i	0.2	.	.	25.0	-1.3	104.0
Cc1ccccc1Cn1ccc(NC(=O)c2cnn3c(C(F)(F)F)cc(-c4ccco4)nc23)n1	-4.6	i	0.1	.	.	31.0	1.7	90.4
COc1ccc(-c2cn3c(C)c(C(=O)N4CCN(c5ccccc5F)CC4)sc3n2)cc1	3.0	i	0.1	14.2	-1.9	2.0	.	.
O=C(O)[C@H](Cc1ccccc1)NC(=O)N1CCCCCC1	11.3	i	0.0	9.3	-9.2	100.0*	-0.6	98.7
CC1CN(S(=O)(=O)c2cccc(C(=O)Nc3ccc(S(=O)(=O)NC4=NCCCCC4)cc3)c2)CC(C)O1 (centres undefined)	2.4	i	-0.1	6.9	-2.8	0.0	-3.4	98.2
COc1ccccc1NC(=O)Cc1csc(NC(=S)Nc2ccccc2)n1	4.3	i	0.2	11.3	.	58.0*	1.7	98.8
COc1ccccc1C(=O)Nc1c2c(nn1-c1ccc(Cl)cc1)CS(=O)(=O)C2	-2.8	i	0.3	-3.5	6.9	44.0*	.	.	GRK2 CP2=-17.7;FAM quench CP2=101.0
CCc1ccc2nc(N(CCN(C)C)C(=O)c3ccc4ncsc4c3)sc2c1	10.3	i	0.2	?	5.0	0.0	.	.
O=C(CSCc1ccccc1Cl)N/N=C/c1ccco1	-1.1	i	0.1	6.8	-2.9	0.0	.	.
CCCCCC(=O)N1CC2(CC(c3cccc(NC(=O)CC(c4ccccc4)c4ccccc4)c3)=NO2)C[C@@H]1C(N)=O (some centres undefined)	1.3	i	0.1	-7.2	-2.7	0.0	.	.	GRK2 CP2=-19.2;FAM quench CP2=96.0

Screening data (PubChem)
